Compounds with a hit are over-represented: about 2.7% of the library has one in this group of screens.
a7 integrin act: qHTS for Activators of Integrin-Mediated Alleviation for Muscular Dystrophy. 350,000 compounds, 0.064% hits. Potency, µM (series often up to 38.3 µM), for inactives: at the top dose activation, hits mostly activators. AID 624291, 2012. alpha7betagal myoblasts, beta-gal FDG fluorescence, 48 h;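 also: 100% = response of the positive control SU9516; nearly all actives have a fitted effect of over 60% in size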
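Alpha7betagal+/- myoblasts (passage 13) were plated 16-24 hr, then exposed to compounds (1:260 dilution of DMSO stock) for 48 hours at 37C. After MPER lysis, β-galactosidase reporter activity was read as FDG fluorescence (ex 480/em 540) after 30 minutes.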
GLP1R cytotox: qHTS of GLP-1 Receptor Inverse Agonists: Cytotox Screen. HEK293 cAMP-luciferase reporter cells, luminescence, 24 h. 410,000 compounds, 0.13% hits. Potency, µM (titrated, usually from 38.3 µM), for the others: top-dose activity change, negative = inhibition, most hits filed as inhibitors;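 also: loss of luciferase light is scored as toxicity; % is scaled to controls: 0 for no effect and ±100 for the full control effect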
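To flag toxic compounds, the library was rerun on cells for 24 hr at 37 deg C and 5% CO2. Viability-linked luminescence was captured 12 min after adding luciferase detection reagent.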
BRCA1 expr up: qHTS Assay to Identify Small Molecule Activators of BRCA1 Expression; 380,000 compounds, 1.1% hits; Potency, µM (highest dose often 46.1 µM), without a hit: at the top dose activation, usual class: activators; MCF7-BRCA1-FFLuc reporter, luminescence, 48 h; response scale: scaled: vehicle 0%, 10 µM genistein 100%; also: nearly all actives have a fitted effect of over 80% in size
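Luminescence from a BRCA1-driven firefly luciferase in MCF7 cells was the read-out, taken 15 min after substrate addition following 48 h compound exposure at 37 °C. Data were normalized to a 10 microM genistein control and DMSO vehicle.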
GLP-1R agonist: qHTS of GLP-1 Receptor Agonists. Glucagon-like peptide 1 receptor (Homo sapiens), P43220. HEK293 GLP-1R CRE-luciferase, luminescence, 4-6 h; cells express a hypersensitive GLP-1R form. Potency, µM (titrated, usually from 45.6 µM), without a hit: at the highest dose activation, hits mostly activators. 380,000 compounds, 0.007% hits; also: % of control where 0% means no effect
Target sequence (P43220 whole entry, looked up): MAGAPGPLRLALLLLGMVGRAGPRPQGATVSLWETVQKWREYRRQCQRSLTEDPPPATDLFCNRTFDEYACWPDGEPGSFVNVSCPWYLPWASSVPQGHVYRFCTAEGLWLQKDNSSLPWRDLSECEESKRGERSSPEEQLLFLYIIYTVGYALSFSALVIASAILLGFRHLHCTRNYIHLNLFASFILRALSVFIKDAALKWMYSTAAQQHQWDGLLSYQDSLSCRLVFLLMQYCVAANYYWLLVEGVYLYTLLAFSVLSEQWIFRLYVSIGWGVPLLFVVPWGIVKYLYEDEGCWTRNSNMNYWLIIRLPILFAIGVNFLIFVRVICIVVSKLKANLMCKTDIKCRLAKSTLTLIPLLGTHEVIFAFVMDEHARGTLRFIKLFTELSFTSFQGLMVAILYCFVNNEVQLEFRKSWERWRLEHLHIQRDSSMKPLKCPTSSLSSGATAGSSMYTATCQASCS
GLP1R inv ag: qHTS of GLP-1 Receptor Inverse Agonists (Inhibition Mode) | HEK293 GLP-1R CRE-luciferase, luminescence, 24 h; GLP-1R form is constitutively active | Potency, µM (top dose mostly 38.3 µM), for inactives: top-dose activity change, negative = inhibition, hits mostly inhibitors | 410,000 compounds, 1.6% hits | AID 624417, 2012; also: % is scaled to controls: 0 for no effect and ±100 for the full control effect; nearly all actives have a fitted effect of over 55% in size
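Readout was luciferase luminescence, measured 12 min after detection reagent at room temperature. Beforehand, GLP-1R reporter HEK293 cells had sat 12 h, then received compounds for 24 hr at 37 deg C.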
Numbers without * were called inactive; u = inconclusive; x = not tested or not shown; [ ] = another dose, or the depositor's remark. Calls follow the shape of the dose curve; as a rule, active = well fitted curve in the direction sought with a large enough effect; inconclusive = small, poorly fitted or top-dose-only effect, or another doubt; inactive = no such curve, though single readings can be large; an effect the other way counts as inactive or inconclusive. Potency is read from the fitted curve at half-maximal effect.

SMILES | a7 integrin act | GLP1R cytotox | BRCA1 expr up | GLP-1R agonist | GLP1R inv ag
COc1ccc(C2NCCc3c2[nH]c2ccccc32)cc1COc1ccc(F)cc1 (stereo not given) | -60% | u | -86% | 1% | u
COc1ccc2oc(=N)c(C(=O)Nc3ccccc3Cl)cc2c1 | 20% | 3% | 4.5µM* | -8% | 12%
Cc1ccc(NC(=O)NCCOCCn2c(=O)oc3ccccc32)cc1C | x | 2% | 5% | x | u
COc1ccc(OCc2ccc(-c3nc(C#N)c(N4CCN(C)CC4)o3)o2)cc1 | x | 2% | x | x | 2%
Cc1noc(C)c1COc1cccc(C(=O)OC(C)C#N)c1 (stereo not given) | 1% | 10% | -10% | 12% | 5%
CCOC(=O)c1ccc(NC(=O)c2c(NCc3sccc3C)sc3c2CCCCC3)cc1 | x | -9% | x | x | 9%
Cc1ccc(NS(=O)(=O)c2ccc3c(c2)NC(=O)CO3)cc1Cl | 7% | -10% | -2% | -1% | 10µM*
CCN(CC)c1ccc(N=Nc2nn(C)c(C)c2[N+](=O)[O-])cc1 | -30% | 4.5µM* | u | 18% | 6%
CCN(CC)c1ccc(/C=C(/C#N)c2nc3ccccc3[nH]2)c(OC(C)C)c1 | -126% | -12% | 6% | 13% | 1.8µM*
CCCC(=O)Nc1ccc2c(c1)c1ccccc1n2CC | 26% | 6% | -62% | 1% | -19%
CNc1ccccc1C(C)(C)c1cc(-c2cccc(Br)c2)no1 | -42% | -2% | -30% | 18% | 2.8µM*
O=C1C(Cl)=C(NCC2CCCO2)C(=O)N1CCc1ccccc1 (stereo not given) | -29% | 27% | 7.9µM* | u | 0%
CN(C(=O)CSc1nc2ccccc2[nH]1)c1ccc(F)cc1 | x | 0% | x | x | 10%
CCNC(=S)N1CCC(C(O)(c2ccccc2)c2ccccc2)CC1 | -12% | -9% | 0% | 11% | -21%
COc1ccc(/C=N/Nc2nncc3ccccc23)cc1 | 6% | 3% | 7% | 14% | 3%
C/C(=N\NC(=O)c1cccs1)c1ccc(C(=O)O)s1 | 35% | 1% | 14µM* | 3% | 3%
C/C(N)=C(/C#N)C(=O)CSc1nc2ccccc2[nH]1 | 19% | 1% | 7.9µM* | 7% | 28%
CCCCN(C)C(=O)c1ccc2c(=O)n3nc(Nc4cc(C)ccc4C)sc3nc2c1 | x | 0% | x | x | 13%
Clc1cccc(CNc2ccn3nc(-c4cccc(Cl)c4)cc3n2)c1 | x | -3% | 72% | -4% | u
OC(CNC1CCCC1)COc1ccc(-c2ccccc2)cc1 (stereo not given) | -57% | 10% | -3% | 1% | 8.9µM*
CN(C)S(=O)(=O)c1cccc(NC(=O)COC(=O)c2cc(-c3cccc(Br)c3)nc3ccccc23)c1 | 3% | -9% | -34% | -25% | 10µM*
Oc1cccc(/C=N/Nc2cc(N3CCOCC3)nc(N3CCOCC3)n2)c1 | -1% | 9% | -64% | -1% | 3.5µM*
COc1ccc(-c2ccc(C(=O)Nc3cccc(N(C)C)c3)c3occc23)c(C)c1 | x | 2% | 2.5µM* | -1% | u
O=C(Cn1cnc2c(nc3n2CCCCC3)c1=O)Nc1ccc(F)c(Cl)c1 | x | 11% | x | x | -10%
CCCCc1ccc(NC(=O)c2ccc(=O)n(Cc3cccc(C)c3)c2)cc1 | x | -22% | -51% | -5% | 7.1µM*
SMILES | a7 integrin act | GLP1R cytotox | BRCA1 expr up | GLP-1R agonist | GLP1R inv ag
Cc1cccc(NC(=O)c2sc3nc4c(cc3c2N)CN(C(C)C)CC4)c1 | x | 23% | x | x | -1%
CN(C)C(=O)COc1ccc2cc(-c3ccccc3)c(=O)oc2c1 | -11% | 3% | 11µM* | -5% | 0%
Cc1ccccc1NC(=O)N1CCc2c(sc3c2CCCC3)C1c1ccccc1 (stereo not given) | x | 13% | x | x | 10µM*
S=C(Nc1ccccc1)Nc1ccc(Br)cn1 | 12% | 3.5µM* | 3% | 6% | u
COc1ccc(Nc2oc(-c3cccs3)nc2C#N)cc1 | 17%[1.53 µM] | 2% | 1.4µM* | 8% | 75%
CCC(C)Sc1ccc(-c2nc3ccc(C)cn3c2NC2CCCCC2)cc1 (stereo not given) | -4% | 2% | -18% | 5% | 1%
c1ccc(Nc2nc(N3CCNCC3)nc(N3CCOCC3)n2)cc1 | -64% | 80% | -49% | 3% | 2.5µM*
COc1cc(SC)ccc1C(=O)NCCOc1ccc(Cl)cc1 | 7% | -4% | -17% | 9% | u
O=c1c2c([nH]n1-c1ccccc1)C[C@@H](C1CCCCC1)O[C@H]2c1ccc(F)cc1 | x | -29% | -25% | -3% | 2.2µM*
CCOC(=O)c1ccc(N/C=C/C(=O)c2ccc(OC)cc2)cc1 | 7% | 1% | 55% | -8% | 0%
Cc1cc2ncc(-c3cccc(Cl)c3)cn2n1 | 6% | 0% | 0% | 5% | 13%
O=C(c1ccc(Cl)s1)N1CCc2ccccc21 | 2%[7.66 µM] | 3% | 11µM* | -3% | u
CCc1ccc(C(=O)NC2CCCCC2)s1 | -9% | 7% | 3.5µM* | 5% | -9%
CCC1CN(C(=O)N2CCC(C(=O)NCCC3=CCCCC3)CC2)c2ccccc2O1 (stereo not given) | x | -6% | x | x | 7%
CCN(CC)c1ccc(NC(=O)C2CCN(c3nnc(-n4cccc4)s3)CC2)c(C)c1 | x | -16% | 0% | 0% | -24%
Cc1cc(Nc2cccc(C(F)(F)F)c2)nc2ccc(NC(=O)c3cccc(Cl)c3)cc12 | x | u | -26% | -17% | 2.8µM*
O=C(C[n+]1cccc(NC(=O)c2ccccc2)c1)c1cccc([N+](=O)[O-])c1 | u | -6% | 5% | 1% | 14%
COc1cccc(-c2nc(SCC(=O)NC3CCCC3)c(-c3ccc(C)cc3)[nH]2)c1 | x | -20% | x | x | u
Cc1ccsc1/C=C(\C(=O)c1ccc(OC(C)C)cc1)c1nc2ccccc2o1 | 2% | 2% | -37% | 9% | 4µM*

High-throughput results: PubChem BioAssay, National Center for Advancing Translational Sciences (NCATS)
